Bioassay records deposited in PubChem BioAssay by National Center for Advancing Translational Sciences (NCATS).
KB-3-1 cytotox = KB-3-1 parental cell cytotoxicity | KB-3-1 viability, CellTiter-Glo ATP luminescence, 72 h | Potency, µM (doses to about 46.1 µM), hits mostly cytotoxic | 400,000 tested, 1.4% active; further: nearly all actives have a fitted effect of over 60% in size
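Multi-concentration cytotoxicity screen in KB-3-1 cells grown in DMEM lacking phenol red with 10% FBS. After 72 h at 37 °C with compound, ATP-dependent luminescence was recorded.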
HT1080 IDH1KD tx = toxicity to HT-1080 IDH1 knockdown cells (counter line). Potency, µM (doses to about 46.1 µM), for the others: at the top dose activity, negative = toxicity, hits mostly cytotoxic. 360,000 tested, 2% active. HT-1080 IDH1 knockdown viability, ATP luminescence, 48 h;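 further: 0% = DMSO wells and -100% = cell-free medium wells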
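CellTiter-Glo luminescence after 48 h compound exposure at 37 degrees C of IDH1-knockdown HT-1080 cells in 5% FBS RPMI. %Activity scaled between DMSO wells and cell-free media wells, with curves fitted and assigned curve classes.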
TDP1 cell CPT = growth inhibition of DT40 Tdp1-/-;hTDP1 cells with camptothecin (screen for TDP1 inhibitors). chicken DT40 Tdp1-/-;hTDP1 cells + 20 nM CPT, ATP luminescence, 48 h. Potency, µM (titrated, usually from 46.2 µM), without a hit: top-dose activity change, negative = growth inhibition, hits mostly inhibitors. 420,000 tested, 12% active. AID 686979; further: nearly all actives have a fitted effect of over 55% in size
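Chicken DT40 Tdp1-/- cells stably complemented with human TDP1 were seeded at 400 cells/well in medium containing 20 nM camptothecin, exposed to pin-transferred compounds, and grown at 37 °C for at least 48 hr. Viability was read as ATP luminescence.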
DT40 TDP1 no CPT = qHTS for Inhibitors of human tyrosyl-DNA phosphodiesterase 1 (TDP1): qHTS in cells in absence of CPT. DT40 Tdp1-/- hTDP1 cells, no CPT, ATP luminescence, 48 h. Potency, µM (highest dose often 46.2 µM), for inactives: top-dose activity change, negative = growth inhibition, most hits filed as inhibitors. 420,000 tested, 15% active. AID 686978, 2013; further: nearly all actives have a fitted effect of over 55% in size
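Readout: luminescence from CellTiter-Glo after 30 min in the dark at RT. Cells: DT40 Tdp1-/- with stable hTDP1, 400/well. Exposure: compounds alone, ≥48 hr, 37 °C.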
HT1080-NT tox = kills 2HG-producing HT-1080-NT fibrosarcoma cells | HT-1080-NT fibrosarcoma viability, CellTiter-Glo ATP luminescence, 48 h | Potency, µM (highest dose often 46.1 µM), for the others: at the top dose activity, negative = less viability, hits mostly cytotoxic | 360,000 tested, 1.6% active;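 further: NT is the 2HG producing partner of a matched IDH1 knockdown line; 0% = DMSO-treated cells and -100% = media-only wells without cells; nearly all actives have a fitted effect of over 55% in size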
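HT-1080-NT; 750 cells/well; 5% FBS RPMI; 48 h compound, 37 degrees C; CellTiter-Glo luminescence; curve fitting and curve-class assignment.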
KB-V1 cytotox = kills drug-selected multidrug resistant KB-V1 cells; KB-V1 MDR cells viability, CellTiter-Glo, 72 h; Potency, µM (titrated, usually from 46.1 µM), actives largely listed as cytotoxic; 400,000 tested, 3.4% active; AID 1347076; further: nearly all actives have a fitted effect of over 60% in size
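KB-V1 cells (P-gp-expressing MDR subline of KB-3-1) in phenol-red-free DMEM with 10% FBS were exposed to library compounds over a concentration series for 72 h at 37 degrees C. Viability read by CellTiter-Glo luminescence; concentration-effect curves fitted after normalization.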
The depositor's hits bear a star; i = inactive; ? = inconclusive; . = no result shown; ! = not confirmed by another sample; [ ] = remark or other dose. This is a sample that favours compounds with a hit; in the whole collection about 19% have one here. The call rests on the fitted dose curve; in most records, active means well fitted curve in the direction sought with a large enough effect; inconclusive means small, poorly fitted or top-dose-only effect, or another doubt; inactive means no such curve, though single readings can be large; an effect the other way counts as inactive or inconclusive. Unless noted, on the % scale 0 is the no-effect control and ±100 the full control effect; potency means the concentration at half of the fitted maximal effect.

SMILES	KB-3-1 cytotox	HT1080 IDH1KD tx	TDP1 cell CPT	DT40 TDP1 no CPT	HT1080-NT tox	KB-V1 cytotox
COc1ccc(-n2c(O)c(/C(C)=N/N3CCCCCC3)c(=O)[nH]c2=O)cc1	i	4.3%	13.4%	-22.0%	2.1%	i
NC(Cc1ccccc1Cl)c1nn[nH]n1 (stereo unspecified)	i	0.1%	13.8%	-10.1%	0.5%	i
COC(=O)C1=C(c2ccc(S(C)(=O)=O)cc2)C[C@@H]2CC[C@H]1N2C(=O)N1CCCC1	i	11.1%	-16.5%	3.6%	6.7%	i
COC(=O)C1=C(c2cccc3c2S(=O)(=O)c2ccccc2-3)C[C@@H]2CC[C@H]1N2C(=O)N1CCc2cc(OC)c(OC)cc2C1	i	-13.5%	20.6µM*	20.6µM*	-5.0%	i
CC12CC(O)C3C(CCC4=CC(=O)CCC43C)C1CCC2=O (stereo unspecified)	i	5.3%	9.2%	-2.1%	1.1%	i
CCCCCCC(=O)c1c(O)n(-c2ccc(OC)cc2)c(=O)[nH]c1=O (tested in a mixture with another compound)	i	-6.9%	-29.4%	25.9µM*	-18.1%	8.2µM*
Cc1ccccc1C(=O)Nc1sc2c(c1C(=O)O)CCC(C(C)(C)C)C2 (stereo unspecified)	.	.	10.3µM*	4.61µM*	.	.
FC(F)(F)c1cccc(NC2=NCCS2)c1	i	-9.3%	-20.5%	?	1.3%	i
COP(=O)(OC)OC=C(Cl)Cl	.	.	?	11.9µM*	.	.
C=CCN1C(=O)NC(=O)/C(=C/c2cnc(SC)nc2)C1=O	i	-2.7%	-11.1%	-13.9%	-2.2%	i
COCCCNP1(=O)OCC(C)([N+](=O)[O-])CO1 (stereo unspecified)	i	12.6%	-15.4%	-13.0%	5.7%	i
C[N+]1(CC2COC(c3ccccc3)(c3ccccc3)O2)CCCCC1 (stereo unspecified)	.	.	?	18.8µM*	.	.
c1cc2cc(c1)C[n+]1ccc(c3ccccc31)NCc1ccc(cc1)CNc1cc[n+](c3ccccc13)C2	.	.	9.44µM*	6.68µM*	.	.
COc1ccc([C@@H]2COc3c(ccc4c3C=CC(C)(C)O4)C2)c(OC)c1	i	21.9%	2.3%	6.2%	23.5%	i
O=C1NCN(c2ccccc2)C12CCN(C(c1ccccc1OC(F)(F)F)c1nnnn1-c1ccc3c(c1)OCCO3)CC2 (stereo unspecified)	?	?	?	?	?	i
Cc1cc(-n2c(/C=C/c3ccc(Br)s3)nc3ccccc3c2=O)ccc1Br	i	.	14.6µM*	?	.	?
Nc1nonc1C(=O)N/N=C/c1ccc([N+](=O)[O-])o1	i	18.4µM*	7.31µM*	9.2µM*	?	i
COc1ccc(OC(=O)N(C)C[C@@H]2OCc3cnnn3CCCC(=O)N([C@H](C)CO)C[C@H]2C)cc1	i	0.9%	-10.6%	1.2%	3.2%	?
COc1ccc(-n2c(O)c(/C(C)=N/Nc3ccccc3)c(=O)[nH]c2=O)cc1	i	1.84µM*	16.1%	-10.1%	1.64µM*	i
Cc1cccc(-n2c(/C=C\c3cccc(Br)c3)nc3ccccc3c2=O)c1	i	.	?	?	.	i
Cc1ccc(N)cc1Cl	i	2.4%	18.9%	9.4%	-2.1%	i
CCOC(C[n+]1c(-c2ccccc2)cc(C)cc1-c1ccccc1)OCC	?	-22.2%	1.64µM*	0.517µM*	?	i
Cc1ccc(NC(=O)c2cn(CCC#N)nc2-c2ccc3c(c2)OCCO3)c([N+](=O)[O-])c1	i	1.0%	?	6.51µM*	0.3%	?
CSC(=Nc1ccccc1)c1c(O)n(C)c(=O)n(C)c1=O	i	?	-12.0%	-8.4%	?	i
COc1ccccc1N1C(=O)NC(=O)/C(=C\c2cnn(-c3ccccc3)c2)C1=O	i	?	?	?	?	i
SMILES	KB-3-1 cytotox	HT1080 IDH1KD tx	TDP1 cell CPT	DT40 TDP1 no CPT	HT1080-NT tox	KB-V1 cytotox
CCOC(=O)c1c(C)n(Cc2ccccc2)c2ccc(O)cc12	i	-20.4%	-12.3%	-30.0%	-14.1%	10.3µM*
C/C=C1\CN2[C@H]3C[C@@]45c6ccccc6N(C)[C@H]4[C@@H]2CC1C3[C@H]5O (stereo partly specified)	i	2.9%	3.6%	-2.7%	6.7%	i
CCCn1c(C)c(C(=O)c2cccc3ccccc23)c2ccccc21	?	?	26.6µM*!	13.3µM*	?	?
Cc1cc(OCC(=O)N[C@@H](Cc2ccccc2)C(=O)O)c2c3c(c(=O)oc2c1)CCCC3	i	-7.3%	-18.3%	12.7%	-3.9%	i
CC(C)C(=O)Nc1ccc(C(=O)NCc2cccnc2)cc1	i	23.1µM*	?	?	?	i
COc1ccc(C(=O)Cn2c(NCCCl)nc3ccccc32)cc1	i	-1.5%	20.6µM*	-26.3%	-12.2%	i
CCOC(=O)c1ccc(N=C(c2ccccc2)c2c(O)n(C)c(=O)n(C)c2=O)cc1	i	?	2.91µM*	7.31µM*	?	?
O=C(Nc1ccc(OC(F)(F)F)cc1)c1cccn(Cc2ccccc2Cl)c1=O	i	.	1.1%	-0.9%	.	i
CC(=O)OCC(=O)C1CCC2C3CC=C4CC(O)CC[C@@]4(C)C3CC[C@]12C (stereo partly specified)	.	.	1.9%	-1.0%	.	.
CCCNC(=O)N1[C@H]2CC[C@@H]1C(C(=O)OC)=C(c1cccc(Cl)c1)C2	i	2.9%	?	?	?	i
Cc1ccccc1CN1C(=O)C(C)N=C(c2ccccc2)c2ccccc21 (stereo unspecified)	.	.	?	18.4µM*	.	.
CCCCCCCCN1C(=O)[C@H](CC(=O)N2CCCCC2)C[C@@]2(C(=O)OCC)CCCC=C12	?	?	7.31µM*	5.8µM*	?	?
Cn1c(O)c(C=NCCN2CCOCC2)c(=O)n(C)c1=S	i	-20.4%	2.5%	?	-24.2%	i
C[C@@H]1O[C@@H](O[C@@H]2C=C3CC[C@@H]4C(CC[C@]5(C)[C@@H](c6ccc(=O)oc6)CC[C@]45O)[C@@]3(C)CC2)[C@H](O)[C@H](O)[C@H]1O (stereo partly specified)	?	0.0046µM*	0.164µM*	0.164µM*	0.0184µM*	0.0259µM*
O=c1[nH]c(=S)[nH]c(O)c1/C=N/N1CCOCC1	i	3.2%	-9.7%	-12.4%	-2.4%	i
Cc1cc(N(CCCl)CCCl)ccc1C=NNC(=O)c1cccnc1	i	-9.2%	10.3µM*	?	2.4%	i
CSc1cccc(CNC(=O)C2CCC(=O)N(Cc3cccc(C(F)(F)F)c3)C2)c1 (stereo unspecified)	i	-8.6%	?	-6.4%	-7.7%	i
